Outcome and AC50 data for 40 molecules are collected here from PubChem BioAssay (EPA / NIEHS).

Activity calls are given as the source filed them. How the source made its calls: active means hit-call score of the fitted dose curve at least 0.9, where 1 is the maximum; inactive means score below 0.9.

A short description of the experiment: ATG_ISRE_CIS: Attagene CIS-FACTORIAL HepG2 Assay for human Interferon Regulatory Factor 1 (IRF1) binding to an Interferon-Stimulated Response Element (ISRE) (AID 2282948). The following applies: HepG2 ISRE cis-reporter (Attagene), mRNA transcription readout; actives raise or lower the signal. The method, then: ATG_CIS is a cell-based, multiplexed-readout assay that uses HepG2, a human liver cell line, with measurements taken at 24 hours after chemical dosing in a 24-well plate.ATG_ISRE_CIS is one of 52 assay component(s) measured or calculated from the ATG_CIS assay. It is designed to make measurements of mRNA induction, a form of inducible reporter, as detected with fluorescence intensity signals by Reverse transcription polymerase chain reaction (RT-PCR) and Capillary electrophoresis technology.Data from the assay component ATG_ISRE_CIS was analyzed into 1 assay endpoint. This assay endpoint, ATG_ISRE_CIS, was analyzed with bidirectional fitting relative to DMSO as the negative control and baseline of activity. Using a type of inducible reporter, measures of mRNA for gain or loss-of-signal activity can be used to understand the reporter gene at the transcription factor-level as they relate to the gene IRF1. Furthermore, this assay endpoint can be referred to as a primary readout, because this assay has produced multiple assay endpoints where this one serves a reporter gene function. To generalize the intended target to other relatable targets, this assay endpoint is annotated to the dna binding intended target family, where the subfamily is interferon regulatory factors.
Human liver HepG2 cells are transiently transfected with multiple reporter transcription units (MRTUs) in 6-well plates using FuGene 6 reagent (Roche; 3 ml FuGene/1 mg DNA). The MRTU constructs are regulated by a cis-regulating element (promoter). […] A major difference between the CIS and TRANS system is that in CIS activities of endogenous TFs are measured, whereas the TRANS assay evaluates changes in activities of exogenous, chimeric NR-Gal4 proteins. […] At the end of 24 hour incubation, total RNA was isolated using TriZol reagent (Invitrogen). The isolated RNA is then reverse-transcribed using oligo(dT) primer and Mo-MLV reverse transcriptase (Invitrogen) with DNAse I (Ambion) treatment for 30 min. The one-tenth of the produced cDNA was amplified by PCR using Taq DNA polymerase (Invitrogen) and two reporter sequence-specific primers. The PCR products were fluorescently labeled by primer extension with 6-arboxyfluorescein (6-FAM) 5'-labeled reporter sequence-specific primer (2 min at 95 C, 20 s at 68 C and 10 min at 72 C) and these products were digested with 5U of HpaI (New England Biolabs) for 2h at 37 C. The fragments were purified using Qiaquick PCR columns (Qiagen), analyzed on an ABI 3130xL genetic analyzer (Applied Biosystems) with peak positions identified by using a set of X-rhodamine (ROX)-labeled MapMarker1000 molecular weight standards (BioVentures). The raw capillary electrophoresis data was processed using Attagraph software (Attagene).
On to `C=CC(C)C#N` (stereo not given), for which the outcome was inactive. As to `CC1(C)C(=O)N(Cl)C(=O)N1Br`, the molecule was called inactive. For `O=C1OC(=O)c2c(Br)c(Br)c(Br)c(Br)c21`, the molecule was called inactive. Regarding `CCCC(O)C(O)CO` (stereo not given), the outcome was inactive. Turning to `COc1ccc(CCO)cc1`, the result was inactive. In the case of `Nc1c(Cl)cc(Cl)cc1[N+](=O)[O-]`, the call was inactive. Regarding `CCCCCCCC(=O)OCCCCCC`, the call was inactive. Still for that read-out and setting: the value for `C=C(C)[C@@H]1CC=C(C)C(=O)C1` was “inactive”; that for `C#CC(C)(O)CC(C)C` (stereo not given) was “inactive”.

`Nc1c(S(=O)(=O)O)cc(Br)c2c1C(=O)c1ccccc1C2=O`: the outcome was inactive.

For `CC(=O)O[C@@H]1C[C@@H]2CC[C@@]1(C)C2(C)C`, the molecule was called inactive. For `C=C(C)CNCC`, the molecule was called inactive. For the molecule `CC(C)c1ccccc1O`, the molecule was classed as inactive. Still for that read-out and setting: the value for `CC(C)CCOC(=O)c1ccccc1` was “inactive”. Still for that read-out and setting: the value for `Cc1ccc(-c2ccccc2)cc1` was “inactive”; that for `N[C@@H](Cc1cc(I)c(Oc2cc(I)c(O)c(I)c2)c(I)c1)C(=O)O` was “inactive”. Still for that read-out and setting: to `NC1CCCCC1N` (stereo not given) belongs “inactive”; to `CC1=CC[C@@]23C[C@@H]1C(C)(C)[C@@H]2CC[C@H]3C`, “inactive”. Regarding `CC=Cc1ccc(OCC)c(O)c1`, the call was inactive. Still for that read-out and setting: the value for `Cc1ncc([N+](=O)[O-])n1CCO` was “inactive”. For the molecule `CCCC(C)=O`, the result was inactive. Still for that read-out and setting: the value for `CCOc1ccc(NC(=O)CC(C)=O)cc1` was “inactive”; that for `COc1ccc(N=Nc2cc(C)c(N=Nc3ccc(S(=O)(=O)O)cc3)cc2OC)cc1` was “inactive”; that for `C[Si]1(C)O[Si](C)(C)O[Si](C)(C)O1` was “inactive”.

With `CCCC1O[C@@H]2C[C@H]3[C@@H]4CCC5=CC(=O)C=C[C@]5(C)[C@H]4[C@@H](O)C[C@]3(C)[C@]2(C(=O)CO)O1` (stereo not given in full), the AC50 is 137 µM (active).

On to `CCOC(=O)c1ccc(N)cc1`, for which the molecule was called inactive.

On to `CCCOC(=O)c1c(Cl)c(Cl)c(Cl)c(Cl)c1C(=O)OCCC`, for which the AC50 was 62.1 µM (active). With `NCCNc1cccc2ccccc12`, the call was inactive. The same measure, in the same setting: to `C1=CC2C3C=CC(C3)C2C1` (stereo not given) belongs “inactive”; to `CCCCCCCCCC(=O)OC`, “inactive”. Turning to `CCOC(=O)C1OC1c1ccccc1` (stereo not given), the AC50 is 33.5 µM (active). In the case of `CC(C)=CCCC(C)CC(=O)O` (stereo not given), the result was inactive. Regarding `CCN(CCN)c1cccc(C)c1`, the molecule was called inactive. For the molecule `CN1C(=O)c2ccccc2C1=O`, the molecule was classed as inactive. The same measure, in the same setting: to `CCCCCCOC(=O)C(C)C` belongs “inactive”; to `CC/C=C\CC/C=C/CO`, “inactive”; to `CCCCCCCCCCCCN1CCCCCC1=O`, “inactive”. For the molecule `Cc1occc(=O)c1OC(=O)C(C)C`, the molecule was called inactive. On the same count and under the same terms, the value for `O=C1OC(=O)c2c(Cl)c(Cl)c(Cl)c(Cl)c21` was “inactive”; that for `CN(C)CCOc1ccc(/C(=C(/CCCl)c2ccccc2)c2ccccc2)cc1` was “inactive”.

One may read the AC50 as the midpoint of the concentration-response curve, whichever way the signal moves.
